Out of some 320,000 compounds screened, about 7,600 (2.4%) were called active. Not shown: some 3% with an inconclusive outcome. Calls come from the whole dose curve; as a rule, active = well fitted activation curve with a large enough effect; inconclusive = small, poorly fitted or top-dose-only effect; inactive = no such curve, though single readings can be large or run the other way. What follows is part of a selection rich in actives, with near analogues and random picks from the rest.
Assay: qHTS Assay for NPC1 Promoter Activators; note: nearly all actives have a fitted effect of over 60% in size; for activation: % of control where 0% means no effect
Details: Huh7 NPC1 promoter luciferase reporter, 24 h; series mostly up to 9.22 µM; activation: at the top concentration
Source text: NIH Chemical Genomics Center [NCGC] NIH Molecular Libraries Probe Production centers Network [MLPCN] MLPCN Grant: MH089375-01A1 Assay Submitter (PI): Yiannis A. Ioannou NCGC Assay Overview: Niemann Pick Type C (NPC) is a rare neurodegenerative lipidosis that is characterized by lipid storage in the endosomal/lysosomal system. Treatment modalities for this devastating disease are currently non-existent due to the severe obstacles associated with accessing the central nervous system with proteins or genes. The majority of mutations causing NPC disease are missense mutations that are distributed throughout the length of the NPC1 protein, with the most prevalent being the I1061T allele. Although NPC1 mutant proteins may be functional, they are typically trapped in the ER due to misfolding. […] We have developed and optimized a cell based luciferase reporter assay in 1536 well format for the identification of up-regulators of the mutant NPC1 promoter.
The NPC1 promoter is cloned in front of the luciferase reporter gene, therefore NPC promoter activation results in luciferase expression. Frozen stock of the NPC1 promoter transfected Huh7 cells were obtained from the laboratory of Dr. Yiannis Ioannou (The Mount Sinai School of Medicine, New York, NY). Cells were propagated and maintained at NCGC in medium containing RPMI-1640 supplemented with 10% FBS, 2mM L-glutamine, and 50ug/ml penicillin/streptomycin. Cells were harvested in and plated for assays in OP-MEM I reduced-serum medium supplemented with 10% FBS. The Amplite luciferase reporter gene assay kit was purchased from ABD Bioquest and prepared/stored according to manufacturers recommendations. qHTS Assay Setup: 1.#Dispensed 5ul of Huh7 cells stably expressing NPC1-luciferase at a density of 1500 cells per well 1536-well plates. 2.#Incubate cells at 37C, 5% CO2, and 95% humidity for 2 hours. 3.#Transferred 23nl per well of compound in DMSO solution. 4.#Incubated at 37C, 5% CO2, and 95% humidity for 24 hours. 5.#Dispensed 3ul per well of Amplite reagent(ABD Bioquest) per well. 6.#Incubate at ambient for 10 minutes. 7.#Read using the luminescence protocol on the ViewLux plate reader (Perkin Elmer).
Potency is the fitted concentration of half-maximal effect.

activation, inactive:
COc1ccccc1C(CNC(=O)c1cccc(S(=O)(=O)Nc2ccc(F)cc2)c1)N(C)C (centres undefined) -2.49%
C/C(=N\Nc1nc(Nc2ccccc2)nc(N2CCOCC2)n1)c1cccs1 -1.07%
O=C(Cc1cccs1)Nc1ccc([N+](=O)[O-])cc1 1.42%
Cc1ccccc1NC(=O)NNC(=O)OC(C)(C)C 0.144%
O=c1c2ccccc2c(-c2ccc(F)cc2)nn1-c1ccc(C(F)(F)F)cc1 -4.99%
COc1cccc(C(=O)Nc2ccc(N3CCN(C(=O)c4ccco4)CC3)cc2)c1 -33.8%
Cc1ccc(S(=O)(=O)N2CCN(c3ncnc4ccccc34)CC2)cc1 -25.2%
N/C(=N\OC(=O)Cc1ccc([N+](=O)[O-])cc1)c1ccccn1 21.7%
Cc1ccccc1C(=O)NC(=S)Nc1ccc(N2CCN(C(=O)c3ccccc3)CC2)cc1 -5.56%
Cn1c2cc(B(O)O)sc2c2cnn(Cc3ccccc3F)c(=O)c21 -9.76%
CCOC(=O)c1cc2ccccc2n1CC(=O)c1ccccc1 -2.8%
COc1ccc(C(=O)OCC(=O)c2cc(C)n(CC3CCCO3)c2C)cc1[N+](=O)[O-] (centres undefined) 0.532%
Cc1ccc(NC(=O)CN(C)C(=O)c2cccc(S(=O)(=O)N3CCCC3)c2)cc1 -0.017%
COc1ccc(Cl)cc1NC(=O)CN(C)C(=O)c1cc(-c2cccs2)nn1-c1ccccc1 0.628%
Cc1ccc(S(=O)(=O)NCCC(=O)NCc2ccc(Cl)cc2)cc1C -0.223%
CC(C)(CNC(=O)CNC(=O)C1CCCCC1)N1CCOCC1 -1.13%
Cc1cccc(NC(=O)c2cccc(C(=O)Nc3cccc(C)c3C)n2)c1C -3.28%
CCOC(=O)N1CCN(C(=O)COc2ccc3oc4c(c3c2)CCCC4)CC1 0.817%
Nc1nonc1C(=O)NCCc1ccccc1 -0.723%
CC(Oc1ccc(Br)cc1)C(=O)NC1CCCCCC1 (centres undefined) 17.9%
O=C(CCNS(=O)(=O)c1ccccc1C(F)(F)F)Nc1ccncc1 -2.75%
CC(NCC(=O)Nc1ccccc1C(=O)NC1CC1)c1ccccc1Cl (centres undefined) -0.509%
COc1cccc(N2CCN(CC(=O)Nc3ccnn3C3CCCC3)CC2)c1 -3.51%
CCCN(C(=O)c1nc2nccc(C)n2n1)c1c(N)n(Cc2ccccc2)c(=O)[nH]c1=O -1.99%
COc1ccc(OC)c(/C=N/NC(=O)c2ccc[n+](CC(=O)c3ccccc3)c2)c1 2.89%
COc1ccc(C(=O)Nc2ccc(N3CCC(C)CC3)cc2)cc1Br -3.95%
O=C(CN1CCN(S(=O)(=O)/C=C/c2ccccc2)CC1)Nc1ccc(N2CCOCC2)cc1 -4.53%
O=C(CSc1nc2ccc([N+](=O)[O-])cc2[nH]1)c1ccc(Cl)cc1 4.6%
c1ccc2cc(CCCc3cc4ccccc4cn3)ncc2c1 -0.127%
CC(=O)NCCC(=O)Nc1cc(S(=O)(=O)N2CCCCC2)ccc1Oc1cccc(C)c1 -0.163%
Cn1c(=NC(=O)C2CC2)sc2cc(F)cc(F)c21 10.7%
Cc1onc(-c2ccccc2)c1C(=O)N1CCN(S(=O)(=O)c2ccccc2C(F)(F)F)CC1 -1.13%
Cc1cccc(OCCC(=O)OCc2csc(CC(=O)Nc3ccccc3C)n2)c1 -2.87%
CN(C)CCn1c(=S)[nH]c2ccc(Cl)cc2c1=O -4.42%
COc1ccc(OC)c(CN2CCN(C(=O)CNC(=O)c3cc(C)cc(C)c3)CC2)c1 3.16%
COc1ccc(N2C(=O)/C(=C\c3ccco3)N=C2SCC(N)=O)cc1Cl -3.08%
CCN(CC(=O)Nc1cc(Cl)ccc1C)C(=O)CSCc1ccccc1 -2.25%
CN(CCC1CCOCC1)Cc1cn[nH]c1-c1ccc(-c2ccccc2)cc1 0.243%
Cc1ccc(C)c(C(=O)COC(=O)Cn2[nH]c(=O)c3ccccc3c2=O)c1 0.0714%
O=C(COC(=O)c1ccccc1Cl)NC1CCCCCCC1 -2.13%
COc1ccc(C(=O)CSc2nc(C)cc(C)n2)cc1[N+](=O)[O-] 2.6%

Potency, active:
c1ccc(CSc2nnc(-c3ccco3)n2Cc2ccccc2)cc1 2.82 µM
C/C(=N\Nc1ncc(Cl)cc1Cl)c1cccs1 1.78 µM
CC(C)c1ccc(NC(=O)Cn2ncc3ccccc32)cc1 0.891 µM
Cc1ccc(-n2c(SCC(=O)N3CCC(C(=O)O)CC3)nc3ccccc3c2=O)cc1C 3.55 µM
O=C(Nc1ccc2c(c1)OCCO2)C1CCCN(c2ncccn2)C1 (centres undefined) 0.398 µM
Nc1c(C(=O)Nc2ccc3c(c2)OCCO3)nnn1Cc1ccccc1 3.16 µM
CC(C)(C)c1ccc(/C=C/C(=O)Nc2ncccn2)cc1 3.98 µM
COC(=O)c1ccc(NCC(=O)c2ccccc2)cc1 2.51 µM

Reference: PubChem BioAssay AID485313 (National Center for Advancing Translational Sciences (NCATS), 2010)
